From PubChem
D2 antagonist: D2 dopamine receptor (human) antagonism | inhibition, % at 10 µM | P14416 | AID 485344 | HEK293 TREx D2 cells, calcium flux, dopamine EC80 | actives 2% (n = 340,000); in the data active = inhibition above about 30%; inactive = below that, where a call was filed
Target sequence (P14416 whole entry, looked up): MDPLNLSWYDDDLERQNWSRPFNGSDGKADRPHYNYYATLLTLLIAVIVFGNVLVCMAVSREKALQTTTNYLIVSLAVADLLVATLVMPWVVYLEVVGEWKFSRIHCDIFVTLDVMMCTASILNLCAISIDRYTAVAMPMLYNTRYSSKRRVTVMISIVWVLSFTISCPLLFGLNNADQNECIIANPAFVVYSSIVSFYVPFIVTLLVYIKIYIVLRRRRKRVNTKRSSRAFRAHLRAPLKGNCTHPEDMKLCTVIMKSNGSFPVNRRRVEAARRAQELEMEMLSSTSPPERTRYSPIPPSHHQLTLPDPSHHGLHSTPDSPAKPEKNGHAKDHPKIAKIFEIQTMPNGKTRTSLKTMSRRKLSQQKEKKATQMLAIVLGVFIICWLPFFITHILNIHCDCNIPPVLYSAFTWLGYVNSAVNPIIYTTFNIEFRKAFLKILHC
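Dopamine at EC80 is the agonist stimulus; test compounds precede it by 180 s. Calcium flux read kinetically in a force-coupled, inducible HEK293 T-REx D2 cell line.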
D2 PAM-1: positive allosteric modulators of human D2 dopamine receptor. P14416. actives 0.23% (n = 360,000). potentiation, % (test concentration not listed). DiscoveRx D2 beta-arrestin cells, luminescence, 90 min; 100% = 57 uM dopamine signal; in the data active = potentiation above about 50%; inconclusive = mostly about 30% to 49%
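D2 cells co-treated with compound plus 50 nM dopamine (EC20) for 90 min at 37 deg C to detect potentiation. Beta-arrestin recruitment was read as enzyme-fragment luminescence after 1 h at ambient temperature. Full response was set by 57 uM dopamine.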
D2 ag-1: activates the human D2 dopamine receptor; P14416; DiscoveRx PathHunter D2 beta-arrestin, luminescence, 90 min; 100% = 57 uM dopamine signal; activation, % (concentration not given with the values); actives 0.084% (n = 360,000); AID 624465; in the data active = activation above about 40%; inconclusive = between about 15% and that limit
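Agonist mode: compounds alone added to overnight-plated D2 PathHunter cells for 90 min at 37 C, with 57 uM final dopamine (EC100) defining full response. Beta-arrestin recruitment detected by chemiluminescent reagent, read after 1 h at ambient temperature.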
D2 ag-2: activates the human D2 dopamine receptor; P14416; HEK293 T-REx D2 cells, calcium flux agonist mode; activation, % at 2 µM; actives 0.53% (n = 340,000); AID 485358;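 active = activation over 3 SD above normal in the single-dose calcium agonist read, cut at about 30% in these data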
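Calcium-flux readout, 1 cycle/sec over 180 s following compound pin transfer, in inducible HEK293 Trex D2 cells (force-coupled); dopamine controls included. Positive calcium responses during this window marked compounds as potential agonists.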
D2 PAM-2: positive allosteric modulators of human D2 dopamine receptor; P14416; HEK293 T-REx D2, calcium flux, EC20 dopamine potentiation; potentiation, % at 10 µM; actives 0.34% (n = 340,000);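 active = potentiation over 3 SD above the plate norm, cut at about 30% in these data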
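Calcium flux readout, no-wash dye, 1 read/s. Inducible HEK293 Trex D2 line, overnight 30 C. Compound alone 180 s (agonist flags), then EC20 dopamine, another 180 s to score potentiation.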
Numbers stand for hits. A selection: hits, their analogues and other compounds. The true share with any hit is near 2.4%.

Screening COc1ccc(N2CCN(C3CCCN(Cc4ccc(F)cc4)C3)CC2)cc1 (centres undefined) returned D2 antagonist inactive, D2 PAM-1 inactive, D2 ag-1 inactive, D2 ag-2 inactive and D2 PAM-2 inactive.
O=C(O)c1cc2c(s1)-c1ccccc1OC2 was read as D2 antagonist inactive, D2 PAM-1 inactive, D2 ag-1 inactive, D2 ag-2 inactive and D2 PAM-2 inactive.
For N#CC1=C(N)Oc2n[nH]c(-c3cccnc3)c2C1c1ccc([N+](=O)[O-])o1 (centres undefined) the results were D2 antagonist inactive, D2 PAM-1 55, D2 ag-1 inactive, D2 ag-2 inactive and D2 PAM-2 inactive.
`C=CCn1c(=O)[nH]c2cc(C(=O)N3CC=C(c4ccccc4)CC3)ccc2c1=O` gave D2 antagonist 36, D2 PAM-1 inactive, D2 ag-1 inactive, D2 ag-2 inactive and D2 PAM-2 inactive.
For COc1cc(C(=O)NCC(c2ccc3c(c2)OCO3)N2CCOCC2)cc(OC)c1OC (centres undefined) the results were D2 ag-2 inactive and D2 PAM-2 inactive.
`COc1cc2[nH]c(C(=O)NCc3ccccc3)cc2c(OC)c1OC` gave D2 antagonist 84, D2 PAM-1 inactive, D2 ag-1 inactive, D2 ag-2 inactive and D2 PAM-2 inactive.
`COc1ccc(OC)c(NC(=O)Cc2c(C(=O)O)n(C)c3ccc(C)cc23)c1` gave D2 ag-2 inactive and D2 PAM-2 inactive.
Screening CC(C)c1ccc2nc(N)sc2c1 returned D2 antagonist inactive, D2 PAM-1 inactive, D2 ag-1 inactive, D2 ag-2 inactive and D2 PAM-2 inactive.
For CC(=O)c1c(C)[nH]c(C(=O)Nc2nc(-c3ccc(Cl)cc3)cs2)c1C the results were D2 antagonist inactive, D2 PAM-1 inactive, D2 ag-1 inactive, D2 ag-2 inactive and D2 PAM-2 inactive.
For OCCN(Cc1ccccc1)CC1CC2C=CC1C2 (centres undefined) the results were D2 antagonist 37, D2 PAM-1 inactive, D2 ag-1 inactive, D2 ag-2 inactive and D2 PAM-2 inactive.
`CCOC(=O)Cc1c(C)nc2c(-c3ccccc3)c(C)[nH]n2c1=O` gave D2 antagonist inactive, D2 PAM-1 inactive, D2 ag-1 inactive, D2 ag-2 inactive and D2 PAM-2 34.0.
For COc1cccc(N=c2oc3cc(O)ccc3cc2C(=O)NCC2CCCO2)c1 (centres undefined) the results were D2 antagonist inactive, D2 PAM-1 inactive, D2 ag-1 inactive, D2 ag-2 inactive and D2 PAM-2 inactive.
Screening COc1ccc(C(=O)N2CCN(c3nc4c(C)c(Cl)ccc4s3)CC2)c(OC)c1 returned D2 ag-2 inactive and D2 PAM-2 inactive.
`COc1ccc(Cn2c(=O)[nH]c3cc(C(=O)NC4CCN(Cc5ccccc5)CC4)ccc32)cc1` gave D2 antagonist 75, D2 PAM-1 inactive, D2 ag-1 inactive, D2 ag-2 inactive and D2 PAM-2 inactive.
For O=C(C1COc2ccccc2O1)N1CCCC1 (centres undefined) the results were D2 antagonist inactive, D2 PAM-1 inactive, D2 ag-1 inactive, D2 ag-2 inactive and D2 PAM-2 inactive.
CCC(C)(C)NC(=O)CN(C(=O)CCC(=O)Nc1nccs1)c1ccccc1C was read as D2 antagonist 39, D2 PAM-1 inactive, D2 ag-1 inactive, D2 ag-2 inactive and D2 PAM-2 inactive.
For CC1=CC2=NC(=O)CC(C)(C(=O)N(CC(=O)NC3CCCC3)c3cc(C)cc(C)c3)N2C=C1 (centres undefined) the results were D2 antagonist 60, D2 PAM-1 inactive, D2 ag-1 inactive, D2 ag-2 inactive and D2 PAM-2 inactive.
CCOc1ccc(CNC(=O)C2CCN(c3nc4ccccc4nc3C(F)(F)F)CC2)cc1OC was read as D2 ag-2 inactive and D2 PAM-2 inactive.
CC(C)N(Cc1nc(-c2ccccc2)no1)C(=O)CN1C(=O)c2ccccc2C1=O was read as D2 antagonist inactive, D2 PAM-1 inactive, D2 ag-1 inactive, D2 ag-2 inactive and D2 PAM-2 35.8.
O=C1S/C(=C\c2ccc(N3CCOCC3)o2)C(=O)N1c1ccccc1 was read as D2 antagonist inactive, D2 PAM-1 inactive, D2 ag-1 inactive, D2 ag-2 31 and D2 PAM-2 inactive.
O=C(NCCc1ccc(Cl)cc1)c1cnc2sc(N3CCOCC3)nn2c1=O was read as D2 ag-2 inactive and D2 PAM-2 inactive.
For CC1CCN(S(=O)(=O)c2ccc3c(c2)N(CC(=O)O)C(=O)CO3)CC1 the results were D2 ag-2 inactive and D2 PAM-2 inactive.
